Screening results deposited in PubChem by National Center for Advancing Translational Sciences (NCATS).
In the library only some 6.5% were active in any assay of this set; here they are far more common.
HCMV inh = qHTS Assay for inhibitors of the human cytomegalovirus (HCMV). HFF cells, HCMV-luciferase reporter, 72 h; stronger effect = lower value. activity change, negative = inhibition, % at 57.5 µM. 410,000 tested, 4.5% active; in the data active means activity change below about -60%; inconclusive means no clear call, values can overlap the other calls; inactive means above about -39%
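Luciferase read-out from HCMV-luciferase-infected HFFs (MOI 1 PFU/cell) 72 h post infection at 37C; compounds added after 16 h cell attachment; activity normalized between buffer-only basal and Salinomycin (10uM) inhibitor controls.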
Vaccinia Venus = qHTS for Stage-Specific Inhibitors of Vaccinia Orthopoxvirus: Venus Reporter Primary qHTS | 330,000 tested, 0.46% active | Potency, µM (highest dose often 36.5 µM), hits mostly inhibitors | Vaccinia virus Venus reporter expression, fluorescence; calls by dose curve; tested in A549 cells; further: nearly all actives have a fitted effect of over 30% in size
FMDV antiviral = High Throughput Screening for Foot and Mouth Disease Virus Antivirals; 410,000 tested, 1.2% active; Potency, µM (series often up to 57.9 µM), hits mostly inhibitors; AID 1159524, 2015; FMDV antiviral cell-based qHTS; calls by dose curve; tested in HEK293T cells; further: read-out not given here; nearly all actives have a fitted effect of over 45% in size
MARV entry inh = qHTS for inhibitors of binding or entry into cells for Marburg Virus | Marburg virus pseudotyped entry inhibition, cell reporter | Potency, µM (top dose mostly 37.8 µM), hits mostly inhibitors | 300,000 tested, 1.8% active; calls by dose curve; tested in HEK293 cells
Lassa entry inh = qHTS for Inhibitors of binding or entry into cells for Lassa Virus; Lassa virus pseudotype entry inhibition, cell reporter; Potency, µM (titrated, usually from 37.9 µM), hits mostly inhibitors; 300,000 tested, 1.2% active; calls by dose curve; tested in HEK293 cells; further: nearly all actives have a fitted effect of over 50% in size
Vaccinia mCherry = qHTS for Stage-Specific Inhibitors of Vaccinia Orthopoxvirus: mCherry Reporter Primary qHTS. Vaccinia virus mCherry reporter infection, fluorescence. Potency, µM (top dose mostly 36.5 µM), most hits filed as inhibitors. 310,000 tested, 0.63% active; calls by dose curve; tested in A549 cells; further: nearly all actives have a fitted effect of over 35% in size
Numbers stand for hits; i = inactive; ? = inconclusive; nt = no result shown; [ ] = another dose, or the depositor's remark.

SMILES | HCMV inh | Vaccinia Venus | FMDV antiviral | MARV entry inh | Lassa entry inh | Vaccinia mCherry
CC(=O)NC1CC2CCCC(C1)N2Cc1ccc(C)cc1 (centres undefined) | i | nt | i | nt | nt | nt
Cc1ccc2c(c1)CN(CCNC(=O)c1ccc3nc(C)[nH]c3c1)CC(C)O2 (centres undefined) | nt | i | i | nt | nt | i
CCOC(=O)c1cnc(-n2nc(C)cc2C)nc1NCCc1ccccc1 | -92.4 | ? | ? | ? | i | ?
O=c1c2ccccc2nc(/C=C/c2ccccc2)n1CCc1ccccc1 | i | i | i | i | i | i
Cc1cccc(Cl)c1NC(=O)N(C)c1ccccc1 | i | nt | nt | nt | nt | nt
CN1OC(C)(CC(=O)NCc2ccccc2)N=C1c1ccccc1 (centres undefined) | i | nt | nt | nt | nt | nt
O=C(c1ccco1)N1CCN(C(=O)c2cnn3c2NC(c2cccs2)CC3C(F)(F)F)CC1 (centres undefined) | i | i | i | i | i | i
CCc1cccc(C)c1NC(=O)c1cccc(C(=O)Nc2c(C)cccc2CC)c1 | i | i | i | nt | i | i
Cc1noc(C)c1C(=O)Nc1nc(-c2ccc(F)c(F)c2)cs1 | i | i | i | i | i | i
O=C(NCc1ccccc1F)Nc1nnc([C@H]2C[C@H](O)[C@@H](CO)O2)s1 | -93 | i | i | nt | nt | i
CC(C)COc1ccc(C(=O)N2CCC(c3nc4ccccc4s3)CC2)cc1 | i | i | i | i | ? | i
CNc1ccc2nc3ccccc3[n+](C)c2c1 | -100.9 | i | i | nt | nt | i
Cc1cnc(C)c(-c2cc(F)cc3c2OC(CNC(=O)C2CCOC2)C3)n1 (centres undefined) | nt | i | i | nt | nt | i
CC(=O)c1ccc(NC(=O)c2ccc(-c3nc(COc4ccc(C)cc4)c(C)o3)cc2)cc1 | i | i | i | nt | ? | i
CCOC(=O)CSc1nc(Nc2ccc3c(c2)OCO3)c2ccccc2n1 | i | i | ? | i | i | i
O=C(O)CSCC(=O)N1CCN(c2ccnc3cc(Cl)ccc23)CC1 | nt | nt | i | nt | nt | nt
CCCNC(=O)CS(=O)(=O)Cc1nc(-c2ccccc2C)oc1C | i | i | i | nt | nt | i
CC1=CC[C@@H](COc2ccccc2)O[C@@]2(C1)C(=O)N(Cc1ccccc1C(F)(F)F)c1ccccc12 | nt | nt | nt | i | nt | nt
Cc1cc(C)nc(SCC(=O)Nc2ccnc3ccccc23)n1 | -89 | i | ? | ? | ? | ?
CC(=O)C1=C(C)N(Cc2ccccc2)C(=O)N[C@H]1c1cccc(C(F)(F)F)c1 | -69 | i | i | i | i | ?
Cc1ccc(-c2cn3c(=O)cc(C)[nH]c3n2)cc1 | i | nt | i | i | 14.6µM | nt
CCOc1ccc(NC(=S)N(CCCN2CCOCC2)Cc2cn(C)c3ccccc23)cc1 | -92.5 | i | i | ? | i | i
O=C(NCCC1=CCCCC1)c1ccc2c(c1)N(Cc1ccc(Cl)cc1)C(=O)c1ccccc1S2(=O)=O | i | i | i | 11.2µM | ? | i
Cc1ccccc1Nc1oc(-c2ccccc2)nc1C=Cc1ccccc1 | nt | nt | nt | i | nt | nt
CCC(=O)[C@@H](C)[C@@H](O)[C@H](C)C[C@@H](C)C1OC(=O)C[C@@]2(O)CC=C(C)C(O2)C(C)=CCCC[C@H](O[C@H]2C[C@@H](OC(N)=O)[C@H](O)[C@@H](C)O2)C=C[C@H](C)C[C@H]1C (some centres undefined) | nt | ? | 18µM | nt | nt | ?
SMILES | HCMV inh | Vaccinia Venus | FMDV antiviral | MARV entry inh | Lassa entry inh | Vaccinia mCherry
COC(=O)C1=C(C)N(Cc2ccccc2)C(=S)N[C@H]1c1cccc(C(F)(F)F)c1 | i | ? | i | i | nt | ?
N#Cc1cc(S(=O)(=O)c2ccc(F)cc2)c(N)[nH]c1=O | -70 | nt | i | nt | nt | nt
COc1ccc(C2CC(c3ccccc3)=NN2S(=O)(=O)c2ccc(C)cc2)c(OC)c1 (centres undefined) | -63 | i | i | ? | ? | i
S=c1[nH]nc(-c2ccncc2)n1/N=C/C=C/c1ccccc1 | i | i | i | ? | i | i
O=[N+]([O-])c1ccc(C=C2c3ccccc3-c3ccccc32)cc1 | nt | i | nt | nt | nt | i
O=[N+]([O-])c1nn(-c2ccc3c(c2)OCCO3)n(O)c1=Nc1ccc(Cl)cc1 | -91 | i | nt | ? | ? | i
Cc1ccc(CSc2nnc(SCC(=O)N/N=C/c3ccc(C(=O)O)cc3)s2)cc1 | -66.2 | i | i | ? | ? | ?
O=C(Nc1ccc(N2CCN(Cc3ccccc3F)CC2)cc1)c1ccc([N+](=O)[O-])o1 | -100 | ? | ? | ? | i | 4µM
Cn1c2ccccc2c2ccc3c(c21)C(=O)C=CC3=O | i | i | 20µM | i | i | i
CCC(=O)N1CCc2cc(S(=O)(=O)NC(CC(C)C)C(=O)Nc3cccc(C)c3C)ccc21 (centres undefined) | i | i | i | i | i | i
COc1ccc(/C=C/C(=O)NC(=S)NCCc2ccc(OC)c(OC)c2)cc1 | -62 | ? | ? | ? | i | ?
COc1cccc(N2CCN(c3ncnc4c3nc3n4CCCCC3)CC2)c1 | -99 | ? | 11µM | nt | ? | ?
CN(c1ccccc1)c1ccc(/C=N/NC(=O)CC#N)cc1 | ? | i | i | 12.6µM | 14.6µM | i
CCc1cc2c(nc1CC)CCN(CC/C(C)=N/OC[C@@H](O)[C@H]1O[C@@H]3OC(C)(C)O[C@@H]3[C@H]1O)C2 | nt | nt | nt | i | nt | nt
COc1ccc(CNCCc2c(C)[nH]c3ccc(OC(F)(F)F)cc23)c(OC)c1 | -66.2 | i | i | 6.31µM | ? | ?
CCCc1ccc(C(=O)O/N=C(\N)c2ccccn2)cc1 | -70.1 | i | 14.1µM | 11.2µM | 1.41µM | i
Cc1ccc(F)cc1NC(=O)N1CCCN(C(=O)OC(C)(C)C)CC1 | i | i | i | i | ? | i
COc1cc(C2C3=C(COC3=O)Oc3cc4c(cc32)OCO4)cc(OC)c1OC (centres undefined) | -84 | ? | i | ? | ? | ?
O=C(C#Cc1ccccc1)c1ccccc1 | -84 | ? | ? | nt | nt | ?
Cc1ccc(C(=O)N2CCN(c3ccc(NC(=S)NC(=O)c4cccs4)cc3)CC2)cc1 | -74 | i | i | 7.9µM | ? | ?
O=c1[nH]c(=O)n(C2C[C@H](O)[C@@H](CO)O2)cc1C(F)(F)F (some centres undefined) | i | ? | i | nt | nt | 0.5µM
O=C(Nc1ccc2c(c1)OCCO2)C1CCCN(S(=O)(=O)c2cccc3nsnc23)C1 (centres undefined) | -77.5 | i | nt | i | i | i
CCN(CC)S(=O)(=O)c1ccc2c(c1)N(CC(=O)Nc1c(C)cccc1C)C(=O)CO2 | i | i | i | i | i | i
COc1cc(NC(=O)c2ccccc2Cl)ccc1NC(=O)c1ccco1 | i | ? | i | i | i | 14µM
O=C(c1ccc(Cl)c(S(=O)(=O)N2CCCCCC2)c1)N1CCN(c2ccccn2)CC1 | -81 | ? | 28µM | ? | ? | ?
O=C(NCCCN1CCN(CCCNC(=O)c2cccc([N+](=O)[O-])c2)CC1)c1cccc([N+](=O)[O-])c1 | i | i | i | ? | ? | i
